In PubChem BioAssay (Tox21):
Results filed as inconclusive are left out. Activity calls are given as the source filed them. Unless noted, calls come from the whole dose curve.

Columns and labels:
[1] = Nuclear factor erythroid 2-related factor 2/antioxidant responsive element (Nrf2/ARE) small molecule agonists: luciferase reporter gene qHTS assay in human keratinocytes (AID 1919969); note: nearly all actives have a fitted effect of over 35% in size; note: potency is the fitted concentration of half-maximal effect
[2] = molecular target: KiSS-1 receptor (Homo sapiens) (UniProt Q969F8); test: Human kisspeptin (KISS1R) small molecule agonists, calcium flux assay in KISS1R-HEK293 cells (AID 1920064; active = well fitted activation curve with a large enough effect in the repeat runs)
KiSS-1 receptor (Homo sapiens), sequence (Q969F8 whole entry, looked up): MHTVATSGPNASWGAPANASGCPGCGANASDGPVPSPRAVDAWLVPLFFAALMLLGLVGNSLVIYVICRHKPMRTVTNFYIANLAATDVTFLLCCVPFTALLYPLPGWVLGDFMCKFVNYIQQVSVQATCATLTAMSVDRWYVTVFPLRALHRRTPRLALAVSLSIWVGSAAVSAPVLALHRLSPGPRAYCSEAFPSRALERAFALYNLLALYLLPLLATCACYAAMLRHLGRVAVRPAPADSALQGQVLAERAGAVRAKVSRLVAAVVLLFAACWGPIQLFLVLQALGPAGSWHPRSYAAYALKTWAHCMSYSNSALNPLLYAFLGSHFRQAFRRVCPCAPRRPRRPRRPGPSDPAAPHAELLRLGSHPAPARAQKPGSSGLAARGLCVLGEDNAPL
Summary of the method: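 Agonist activity is monitored as intracellular calcium rise in engineered HEK293 cells carrying human KISS1R. Cells are dye-loaded for 1 h at 37 C before compound addition, and fluorescence is recorded for 3 min.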

[3] = G protein-coupled receptor (GPCR) small molecule agonists, calcium flux assay: HEK293 wild type cell line counter screen (AID 1920065)
Summary of the method: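 Seed cells, incubate 18 h (37 C, 5% CO2); add calcium dye, 1 h at 37 C; pin-transfer compounds, ATP control or DMSO; read fluorescence 480/540 nm each second for 3 min.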

[4] = p53 small molecule agonists, cell-based qHTS assay with human liver microsomes (AID 1963577);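 note: p53 response element beta-lactamase reporter cells with liver microsomes plus NADPH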
Summary of the method: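 In this qHTS, p53 response-element beta-lactamase cells receive test compound together with a microsome/NADPH activating system (0.5 mg/mL final each) and are incubated 16 h at 37 C before LiveBLAzer fluorescence detection.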

[5] = p53 small molecule agonists, cell-based qHTS assay with rat liver microsomes (AID 1963578)
Summary of the method: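 Agonist mode in p53RE-bla reporter cells, with compounds co-incubated 16 h at 37 C alongside 0.5 mg/mL rat liver microsomes and 0.5 mg/mL NADPH (final), followed by a 2 h LiveBLAzer detection step.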

[6] = p53 small molecule agonists, cell-based qHTS assay with human liver microsomes: qHTS cell viability counter screen (AID 1963579); note: nearly all actives have a fitted effect of over 45% in size
Summary of the method: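 Metabolically activated exposure: compounds, human liver microsomes and NADPH (0.5 mg/mL final apiece) were added to p53RE-bla cells seeded 5 h earlier, left 16 h at 37 C, and then assessed for viability by CellTiter-Glo luminescence.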

[7] = p53 small molecule agonists, cell-based qHTS assay with rat liver microsomes: qHTS cell viability counter screen (AID 1963580); note: nearly all actives have a fitted effect of over 45% in size
Summary of the method: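 Rat liver microsome (0.5 mg/mL final) and NADPH (0.5 mg/mL final) co-incubation with compounds for 16 h at 37 C on HCT-116 p53RE-bla cells; cytotoxicity taken from intracellular ATP luminescence.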

[8] = p53 small molecule agonists, cell-based qHTS assay: qHTS cell viability counter screen (AID 1963581); note: nearly all actives have a fitted effect of over 45% in size
Summary of the method: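 Viability was counter-screened in parallel with the p53 agonist reporter by measuring intracellular ATP luminescence in the same HCT-116 p53RE-bla wells after 16 h compound treatment at 37 C.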

[9] = molecular target: 5-hydroxytryptamine receptor 2A (Homo sapiens) (UniProt P28223); test: 5-hydroxytryptamine receptor 2A (HTR2A) small molecule antagonists, cell-based qHTS assay (AID 1963586); note: nearly all actives have a fitted effect of over 45% in size; note: potency is the fitted concentration of half-maximal effect
5-hydroxytryptamine receptor 2A (Homo sapiens), sequence (P28223 whole entry, looked up): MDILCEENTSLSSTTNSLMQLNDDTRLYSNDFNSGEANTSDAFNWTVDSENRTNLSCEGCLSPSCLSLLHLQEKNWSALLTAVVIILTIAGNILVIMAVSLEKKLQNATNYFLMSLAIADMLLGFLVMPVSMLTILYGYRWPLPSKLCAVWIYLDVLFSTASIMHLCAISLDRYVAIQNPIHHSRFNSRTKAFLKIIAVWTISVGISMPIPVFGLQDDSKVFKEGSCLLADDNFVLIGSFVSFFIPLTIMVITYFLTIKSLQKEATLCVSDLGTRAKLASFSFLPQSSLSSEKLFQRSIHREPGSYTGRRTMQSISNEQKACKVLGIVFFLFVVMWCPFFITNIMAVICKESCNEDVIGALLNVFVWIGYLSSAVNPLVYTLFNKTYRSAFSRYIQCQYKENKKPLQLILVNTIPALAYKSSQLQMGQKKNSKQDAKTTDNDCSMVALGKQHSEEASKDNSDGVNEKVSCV
Summary of the method: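 CHO cells stably expressing human HTR2A were plated for 18 h at 37 C, then loaded with calcium dye for 1 h. Compounds were preincubated 5 min at room temperature before DOI (4 nM solution) was added. Kinetic fluorescence was read for 3 min.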

[10] = molecular target: Muscarinic acetylcholine receptor M1 (Homo sapiens) (UniProt P11229); test: Cholinergic receptor muscarinic 1 (CHRM1) small molecule antagonists, cell-based qHTS assay (AID 1963588); note: nearly all actives have a fitted effect of over 40% in size; note: potency is the fitted concentration of half-maximal effect
Muscarinic acetylcholine receptor M1 (Homo sapiens), sequence (P11229 whole entry, looked up): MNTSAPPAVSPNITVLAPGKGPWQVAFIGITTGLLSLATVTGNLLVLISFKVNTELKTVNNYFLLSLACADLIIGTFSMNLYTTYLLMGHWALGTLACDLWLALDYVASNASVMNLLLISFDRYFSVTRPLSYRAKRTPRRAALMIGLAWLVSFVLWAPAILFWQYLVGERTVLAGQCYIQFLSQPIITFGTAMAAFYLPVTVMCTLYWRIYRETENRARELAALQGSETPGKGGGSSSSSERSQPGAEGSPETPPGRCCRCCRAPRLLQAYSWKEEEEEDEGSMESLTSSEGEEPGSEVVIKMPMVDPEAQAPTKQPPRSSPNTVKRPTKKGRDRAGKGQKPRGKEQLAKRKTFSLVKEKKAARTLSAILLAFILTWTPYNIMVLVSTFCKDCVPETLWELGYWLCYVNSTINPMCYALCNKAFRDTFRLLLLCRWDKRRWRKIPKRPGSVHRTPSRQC
Summary of the method: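 Compounds were tested at 15 concentrations in three independent runs. Dye-loaded CHRM1-CHO cells were exposed 5 min at room temperature before stimulation by acetylcholine added at 50nM. Intracellular calcium was read kinetically on FDSS for 3 min.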

[11] = molecular target: Muscarinic acetylcholine receptor M1 (Homo sapiens) (UniProt P11229); test: Cholinergic receptor muscarinic 1 (CHRM1) small molecule agonists, cell-based qHTS assay (AID 1963589); note: nearly all actives have a fitted effect of over 35% in size
Summary of the method: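 Cells were plated and incubated 18 h at 37 C/5% CO2, loaded with calcium dye for 1 h at 37 C, then treated with compounds in DMSO. Fluorescence was recorded kinetically at 1 sec intervals.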

[12] = cAMP Responsive Elements (CRE) small molecule agonists, cell-based qHTS assay (AID 1963590)
Summary of the method: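 Cells carrying a CRE-driven beta-lactamase reporter (HEK 293T) are seeded, incubated overnight (18 h), and treated with test compounds for 3 h at 37 C; reporter activity is then detected with a FRET substrate after 2 h at room temperature.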

[13] = cAMP Responsive Elements (CRE) small molecule antagonists, cell-based qHTS assay (AID 1963591; active = well fitted inhibition curve with a large enough effect in the signal ratio in the repeat runs, not every such curve was filed as active; the % refers to the signal ratio)
Summary of the method: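 Cells (CRE-bla HEK 293T, DMEM with 10% dialyzed FBS and 25 mM HEPES) are seeded and incubated 18 h. Compounds are added with NKH477 agonist at 0.25 uM final for 3 h, then FRET substrate for 2 h.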

[14] = molecular target: Beta-2 adrenergic receptor (Homo sapiens) (UniProt P07550); test: Adrenergic beta2 receptor (ADRB2) small molecule antagonists, cell-based qHTS assay (AID 1963592); note: series mostly up to about 92 µM; nearly all actives have a fitted effect of over 50% in size
Beta-2 adrenergic receptor (Homo sapiens), sequence (P07550 whole entry, looked up): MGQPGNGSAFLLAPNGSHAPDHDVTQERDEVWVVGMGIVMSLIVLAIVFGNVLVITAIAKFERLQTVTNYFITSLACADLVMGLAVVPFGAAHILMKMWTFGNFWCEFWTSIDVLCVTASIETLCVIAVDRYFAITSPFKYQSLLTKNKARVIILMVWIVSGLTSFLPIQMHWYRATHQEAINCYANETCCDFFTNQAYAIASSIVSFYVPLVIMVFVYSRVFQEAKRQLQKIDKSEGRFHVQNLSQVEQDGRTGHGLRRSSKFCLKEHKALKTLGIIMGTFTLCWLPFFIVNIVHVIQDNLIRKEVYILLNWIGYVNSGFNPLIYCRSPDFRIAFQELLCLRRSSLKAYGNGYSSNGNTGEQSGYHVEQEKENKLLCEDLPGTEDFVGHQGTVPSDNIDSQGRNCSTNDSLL
Summary of the method: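 Assay format: CHO-ADRB2 cells, 18-20hr seeding at 37C/5% CO2, then compound plus 1nM isoproterenol agonist mix for 0.5hr RT. Homogeneous time-resolved fluorescence cAMP detection after 1hr, expressed as 665/615 nm ratio.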

[15] = molecular target: Beta-2 adrenergic receptor (Homo sapiens) (UniProt P07550); test: Adrenergic beta2 receptor (ADRB2) small molecule agonists, cell-based qHTS assay (AID 1963593);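 note: CHO cells stably overexpressing human ADRB2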
Summary of the method: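 CHO cells stably over-expressing ADRB2 were plated overnight at 37C, then dosed with compounds plus a stimulation mix containing 100uM IBMX and 25uM Ro-20-1724 for 0.5hr at room temperature. cAMP was measured by HTRF competition, 1hr.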

[16] = molecular target: D(2) dopamine receptor (Homo sapiens) (UniProt P14416); test: Dopamine D2 receptor (DRD2) small molecule agonists, cell-based qHTS assay (AID 1963594); note: nearly all actives have a fitted effect of over 35% in size
D(2) dopamine receptor (Homo sapiens), sequence (P14416 whole entry, looked up): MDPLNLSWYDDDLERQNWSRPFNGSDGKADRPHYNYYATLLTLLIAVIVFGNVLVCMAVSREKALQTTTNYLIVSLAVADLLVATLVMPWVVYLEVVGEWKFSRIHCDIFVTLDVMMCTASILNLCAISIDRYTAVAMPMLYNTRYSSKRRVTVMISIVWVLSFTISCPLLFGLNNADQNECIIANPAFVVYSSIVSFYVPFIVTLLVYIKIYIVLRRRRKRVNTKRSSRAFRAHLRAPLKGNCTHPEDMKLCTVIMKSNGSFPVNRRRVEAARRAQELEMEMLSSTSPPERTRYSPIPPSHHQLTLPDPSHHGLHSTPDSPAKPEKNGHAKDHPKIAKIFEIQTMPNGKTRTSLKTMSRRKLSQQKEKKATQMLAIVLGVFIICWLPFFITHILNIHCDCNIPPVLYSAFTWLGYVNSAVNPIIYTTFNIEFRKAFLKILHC
Summary of the method: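 cAMP accumulation in DRD2-HEK293 cells measured by HTRF after 1 h detection; compounds added 10 min before NKH477 (200nM […]) forskolin-analogue stimulation, 30 min at room temperature, with Ro20-1724 present at 0.1 mM final.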

[17] = molecular target: D(2) dopamine receptor (Homo sapiens) (UniProt P14416); test: Dopamine D2 receptor (DRD2) small molecule antagonists, cell-based qHTS assay (AID 1963595; active = well fitted inhibition curve with a large enough effect in the signal ratio in the repeat runs, with a control signal flat; the % refers to the signal ratio; note: potency is the fitted concentration of half-maximal effect)
Summary of the method: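 Readout: HTRF cAMP, cAMP-d2 competing with cellular cAMP for anti-cAMP cryptate, read after 1 h. Cells: DRD2-HEK293. Conditions: 0.1 mM Ro20-1724, 12 nM quinpirole, 200 nM NKH477, 30 min RT.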

[18] = p53 small molecule agonists, cell-based qHTS assay (AID 1963582; active = well fitted activation curve with a large enough effect in the signal ratio in the repeat runs, not every such curve was filed as active; the % refers to the signal ratio)
Summary of the method: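 Cells carrying a p53-responsive bla reporter are treated with test compounds for 16 h at 37 C; beta-lactamase activity is then detected with LiveBLAzer B/G FRET substrate after 2 h at room temperature.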

[19] = molecular target: 5-hydroxytryptamine receptor 2A (Homo sapiens) (UniProt P28223); test: 5-hydroxytryptamine receptor 2A (HTR2A) small molecule agonists, cell-based qHTS assay (AID 1963587); note: nearly all actives have a fitted effect of over 30% in size; note: potency is the fitted concentration of half-maximal effect
Summary of the method: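 Kinetic calcium-flux fluorescence (2 min, 1 sec intervals) after compound addition in agonist mode. HTR2A-CHO cells were cultured 18 h, then dye-loaded 1 h at 37 C.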

[20] = molecular target: Gonadotropin-releasing hormone receptor (Homo sapiens) (UniProt P30968); test: Human gonadotropin-releasing hormone receptor (GnRHR) small molecule agonists, calcium flux assay in GnRHR-HEK293 cells (AID 1920063); note: nearly all actives have a fitted effect of over 35% in size
Gonadotropin-releasing hormone receptor (Homo sapiens), sequence (P30968 whole entry, looked up): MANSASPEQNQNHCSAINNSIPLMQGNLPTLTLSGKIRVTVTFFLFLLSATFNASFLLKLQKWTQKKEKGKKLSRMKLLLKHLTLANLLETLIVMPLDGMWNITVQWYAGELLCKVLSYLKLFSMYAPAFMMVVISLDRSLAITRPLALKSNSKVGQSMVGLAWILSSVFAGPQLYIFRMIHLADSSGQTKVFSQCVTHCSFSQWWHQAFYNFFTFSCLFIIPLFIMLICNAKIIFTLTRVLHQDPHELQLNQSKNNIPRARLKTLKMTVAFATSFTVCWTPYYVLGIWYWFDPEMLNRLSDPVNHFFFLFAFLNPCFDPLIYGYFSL
Summary of the method: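 Agonist activity was measured as intracellular calcium flux in HEK293 cells engineered to stably express human GnRHR. After dye loading for 1 hour at 37 C, compounds in DMSO were added and fluorescence was followed for 3 minutes.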

Measured: Potency

O=C(NCCO[N+](=O)[O-])c1cccnc1
not listed: [18] | [19] | [20]
inactive: all other assays above

CCCCCCCC/C=C\CCCCCCCCCCCC(=O)O
not listed: [3] | [11] | [15] | [16] | [20]
inactive: all other assays above

CCOC(=O)c1ncn2c1CN(C)C(=O)c1cc(F)ccc1-2
not listed: [9] | [10] | [11] | [18] | [19] | [20]
inactive: all other assays above

C=C(C)C(=O)OCC[N+](C)(C)C
active: [1] 60900 nM
not listed: [2] | [4] | [9] | [10]
inactive: all other assays above

CN1CCN(C2=Nc3ccccc3Sc3ccc(Cl)cc32)CC1
active: [9] 81.8 nM | [10] 1450 nM | [17] 5960 nM
not listed: [3] | [5] | [8] | [12] | [13] | [15]
inactive: all other assays above

Oc1ccc(Cl)c2cccnc12
active: [1] 668 nM
not listed: [13] | [20]
inactive: all other assays above

Cc1cccc(Nc2ccncc2S(=O)(=O)NC(=O)NC(C)C)c1
not listed: [8] | [9] | [10] | [11] | [16] | [19] | [20]
inactive: all other assays above

COc1ccccc1N1CCN(CCCCNC(=O)c2ccc(-c3ccc(C(C)=O)cc3)cc2)CC1
active: [9] 326 nM | [19] 53.5 nM | [10] 1030 nM | [17] 750 nM
not listed: [1] | [2] | [8] | [13] | [14] | [15]
inactive: all other assays above

O=C1OC(=O)C2CCCCC12 (stereo unspecified)
not listed: [1] | [15] | [18]
inactive: all other assays above

O=C(O)c1cccc(-c2noc(-c3ccccc3F)n2)c1
inactive: [1] | [20] | [3] | [4] | [5] | [18] | [19] | [11] | [14] | [16] | [17]

CCCCC(CC)CN1C(=O)C2C3C=CC(C3)C2C1=O (stereo unspecified)
active: [1] 54500 nM
not listed: [10] | [12] | [13] | [14] | [18] | [20]
inactive: all other assays above

O=C(Cn1ccnc1[N+](=O)[O-])NCCO
not listed: [1] | [10] | [13] | [14]
inactive: all other assays above

S=C1NC=NC2N=CNC12 (stereo unspecified)
not listed: [2] | [8] | [10] | [13] | [15] | [18]
inactive: all other assays above

CC(C)(C(=O)c1cccnc1)c1cccnc1
not listed: [1] | [9] | [10] | [11] | [15] | [17] | [19]
inactive: all other assays above
